Laboratory results as given in PubChem BioAssay AID493056 (National Center for Advancing Translational Sciences (NCATS), 2011).
Screen size: about 360,000 compounds; about 2,400 (0.67%) were called active. Cut-off read from the data, not from the text of the source: active = enhancement above about 30%; inactive = the rest. The list comes from a sample in which actives are over-represented; it also holds similar structures and randomly drawn compounds.

Molecular target: Thyrotropin-releasing hormone receptor (Homo sapiens) (UniProt P34981)
Assay: qHTS for Small Molecule Agonists and Allosteric Enhancers of Human TRH Receptor: Primary Screen for Enhancers; note: 0% is about no effect
Settings: TRHR cells, fluo-8 calcium fluorescence, EC20 TRH enhancement; at 2 µM; active compounds read high
Outline: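 TRHR-expressing cells loaded with fluo-8 calcium dye were read kinetically (ex 480/em 530) during compound addition, then stimulated with an EC20 of TRH (10 nM final). Enhancement of the Gq-mediated intracellular calcium response was scored.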

Sequence of Thyrotropin-releasing hormone receptor (Homo sapiens) (P34981 whole entry, looked up): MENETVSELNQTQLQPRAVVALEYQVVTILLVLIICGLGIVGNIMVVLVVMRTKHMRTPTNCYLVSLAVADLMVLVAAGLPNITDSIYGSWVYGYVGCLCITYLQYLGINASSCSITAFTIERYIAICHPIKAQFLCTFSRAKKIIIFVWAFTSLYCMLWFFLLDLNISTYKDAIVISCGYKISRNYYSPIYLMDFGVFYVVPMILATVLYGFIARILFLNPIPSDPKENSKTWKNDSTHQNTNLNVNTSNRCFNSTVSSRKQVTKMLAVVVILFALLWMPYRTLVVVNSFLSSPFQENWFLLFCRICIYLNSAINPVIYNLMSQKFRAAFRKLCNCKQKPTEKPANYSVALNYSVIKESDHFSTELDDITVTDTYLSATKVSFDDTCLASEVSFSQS

enhancement, inactive:
Cc1cc(C)cc(NC(=O)NC2CCCCCCC2)c1 -4.13%
Cc1c(C(=O)NCc2ccccc2Br)oc2ccc3c(c12)C(=O)CC(C)(C)O3 -2.29%
COc1ccccc1C(=O)Nc1c(C(=O)Nc2ccc(C)cc2)oc2ccccc12 1.48%
O=C(Nc1n[nH]c(C(F)(F)F)n1)c1cccs1 -3.09%
COc1ccc(Cc2n[nH]c(=S)n2NC(=O)Nc2ccc(C)cc2)cc1 -6.6%
COc1ccc(Cl)cc1NC(=O)CCn1c(=O)c2cccn2c2ccccc21 1.46%
COc1ccc(Nc2ncc3c(n2)CCN(C(=O)OC(C)(C)C)C3)cc1 2.63%
CC(CCCc1ccccc1)NC(=O)c1nn(-c2ccc(Cl)cc2)nc1CO (centres undefined) -3.71%
COc1ccc(C2COC(=O)C2=N)c(NC(=O)c2ccccc2)c1 (centres undefined) -7.29%
COc1ccc(-c2c3c(=O)n(C)c(=O)n(C)c3c3c(C)nc4ccccc4n23)cc1 -1.08%
CCn1nnnc1SCC(=O)c1ccc(C)cc1C 7.37%
COc1ccc(/C(O)=C2/C(=O)C(=O)N(CCCN(C)C)C2c2ccccc2)cc1OC (centres undefined) 7.56%
CN(C)S(=O)(=O)c1ccc(C(=O)N(Cc2cccnc2)c2nc3c(F)cc(F)cc3s2)cc1 -9.57%
CCOC(=O)c1c(-c2ccc(OC)cc2)oc2ccc(OCc3ccc(C(=O)OC)cc3)cc12 -1.96%
CCOC(=O)CNC(=O)c1cc2c(=O)n3cccc(C)c3nc2s1 -2%
CSc1ncc(C(=O)NCc2ccccc2Cl)c(C(F)(F)F)n1 -4.14%
COCC(C)NS(=O)(=O)c1ccc(N2CCCCS2(=O)=O)cc1 (centres undefined) 6.76%
Cc1c(CNC(C)c2ccccc2)c(C(=O)O)c(C)n1Cc1c(F)cccc1Cl (centres undefined) 0.16%
CCOc1ccc(N(CC)C(=O)c2noc3c2COc2ccc(C)cc2-3)cc1 -7.18%

enhancement, active:
COc1ccc(-c2csc(Nc3ccccn3)n2)cc1 34.5%
CCOc1ccc(N/C=C/C(=O)c2cc(OC)c(OC)c(OC)c2)cc1 36%
O=C(NCc1cccs1)c1cc(-c2ccccn2)nc2ccc(Br)cc12 30.5%
Cc1cc(Br)ccc1NC(=S)NC1CCCC1 36%
COc1ccc(C2(C)ON(c3ccccc3C(F)(F)F)C2=O)cc1 (centres undefined) 35%
